The values that follow come from PubChem BioAssay.

Assay [1] has as its system XIP peptide (Xip251-270) binding. As to the kind of experiment: XIP fragment 251-270 binding compounds – biochemical, small-molecule microarray, fluorescence 635/667 nm, 0.1 µg/mL protein, primary screen (AID 1182). The note with it: fluorescent protein binding, 635 nm, higher = more signal, called active from +8 up or from −8 down.
The next assay relates to XIP peptide (Xip251-270). As to the kind of experiment: compounds binding XIP fragment 251-270 – biochemical, small-molecule microarray, fluorescence 635/667 nm, 0.5 µg/mL protein, primary screen (AID 1183). As to conditions: fluorescence 635 nm, higher = more signal.
A short description of assay [2]: blood-stage malaria parasite viability loss – strain 3D7, DAPI fluorescence, 100 nL, primary screen (AID 1184).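 Also: parasites grown inside human red blood cells in medium with human serum.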 As to conditions: P. falciparum 3D7 growth, 3 d, higher = more signal.
Assay [3] deals with Homeobox protein Hox-A13 (Mus musculus) (UniProt Q62424). Briefly: disruptors of Hoxa13 oligonucleotide interaction – biochemical, fluorescence polarization, labeled oligonucleotide, primary screen (AID 1185). As to conditions: Hoxa13:DNA binding, 15 min, higher = more signal, called active from +8 up or from −8 down. A general note: Polarisation of emitted light reports the rotation of a fluorescent probe.
Homeobox protein Hox-A13 (Mus musculus), sequence (Q62424 whole entry, looked up): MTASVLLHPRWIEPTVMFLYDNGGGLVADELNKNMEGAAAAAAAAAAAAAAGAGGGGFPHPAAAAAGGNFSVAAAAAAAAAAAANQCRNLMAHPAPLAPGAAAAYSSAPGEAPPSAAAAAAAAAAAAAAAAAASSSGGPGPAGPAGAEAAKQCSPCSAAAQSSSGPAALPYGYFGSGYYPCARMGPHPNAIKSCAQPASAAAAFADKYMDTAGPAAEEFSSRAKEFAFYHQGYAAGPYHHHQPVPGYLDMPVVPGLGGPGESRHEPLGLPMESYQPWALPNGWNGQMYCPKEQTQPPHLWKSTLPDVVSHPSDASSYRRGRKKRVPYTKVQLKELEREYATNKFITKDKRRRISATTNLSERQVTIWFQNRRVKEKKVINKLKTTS

A short description of assay [4]: blockers of DNA damage checkpoint Chk1 activation – imaging, HeLa, hydroxyurea, phospho-Chk1 antibody, percent positive cells, primary screen (AID 1186). As to conditions: hydroxyurea-induced phospho-Chk1 immunofluorescence imaging, higher = more signal.
A short description of assay [5]: blockers of DNA damage checkpoint Chk1 activation – imaging, HeLa, hydroxyurea, phospho-Chk1 nuclear intensity, primary screen (AID 1187). The note with it: hydroxyurea-induced phospho-Chk1 immunofluorescence imaging, higher = more signal.

The source made the active and inactive calls. Unless noted, no rule for the calls is given here.

For `C=CCOC(=O)[C@@H]1[C@H]2C(=O)O[C@H](c3ccccc3)[C@H](c3ccccc3)N2[C@H](c2ccc(OCCOC(=O)[C@@H]3C[C@@H]4C(=O)N[C@@H](CC(C)C)C(=O)N4[C@@H]3c3ccc(O)cc3)cc2)[C@@]12C(=O)Nc1ccc(I)cc12`, the composite z-score was 0.78 (inactive) in assay [1] and 0.761 with XIP peptide (Xip251-270). Further, the z-score in assay [2] is -1.51; in assay [3], 0.374 (inactive); in assay [4], -0.926 (inactive); in assay [5], -0.838 (inactive).

On to `COC(=O)C1(CC(C)C)C=C2C(=C(C)C(=O)C2C)CN1` (stereo not given), for which the composite z-score in assay [1] was -0.583 (inactive); in the assay with XIP peptide (Xip251-270), 0.992. Further, the z-score is 0.51 in assay [2], -4.02 (inactive) in assay [3], 0.886 (inactive) in assay [4] and 0.911 (inactive) in assay [5].

Turning to `O=C1C2C=CC(C(O)c3ccccn3)N(Nc3ccc([N+](=O)[O-])cc3)C2C(=O)N1c1ccccc1` (stereo not given), the composite z-score in assay [1] is 0.406 (inactive); in the assay with XIP peptide (Xip251-270), 0.0784. Also, the z-score in assay [2] is -0.22; in assay [3] it was -5.58 (inactive); in assay [4] it was 1.25 (inactive); in assay [5] it was -0.213 (inactive).

Consider `CN(C)CCCCNC(=O)[C@H]1C[C@H]2C(=O)N[C@@H](CCCCN(C)C)C(=O)N2[C@H]1c1ccc(O)cc1`, for which the figures for the composite z-score (in assay [1]; in the assay with XIP peptide (Xip251-270)) were 0.0043 (inactive) and 0.269, respectively. Further, the z-score in assay [2] was -0.435; in assay [3], 0.0335 (inactive); in assay [4], -1.63 (inactive); in assay [5], -1.46 (inactive).

As to `COc1cccc(C)c1NC(=O)O[C@H]1[C@H](OC(=O)Nc2ccccc2-c2ccccc2)[C@@H](OC(=O)Nc2ccccc2-c2ccccc2)[C@@H](OC)O[C@@H]1CO`, the composite z-score in assay [1] is 1.22 (inactive); in the assay on XIP peptide (Xip251-270) it was 0.89. Besides, the z-score in assay [2] is -2.26; in assay [3], -3.57 (inactive); in assay [4], 0.609 (inactive); in assay [5], 0.604 (inactive).

On to `COCCOC(=O)N1C(=O)[C@@]2(c3cc(C#CCC(C(=O)OC)C(=O)OC)ccc31)[C@H](c1ccc(O)cc1)N1[C@H](c3ccccc3)[C@H](c3ccccc3)OC(=O)[C@H]1[C@@H]2C(=O)N1CCc2cc(OC)c(OC)cc2C1`, for which the composite z-score is 0.406 (inactive) in assay [1] and 0.803 in the assay on XIP peptide (Xip251-270). The z-score in assay [2] is -2.15; in assay [3] it was -1.37 (inactive); in assay [4], -0.0407 (inactive); in assay [5] it was 0.46 (inactive).

In the case of `CCCCC=C[C@@H](NC(=O)C(C)(C)C)c1ccccc1`, the composite z-score in assay [1] was 1.38 (inactive); with XIP peptide (Xip251-270), 0.324. The z-score is -0.501 in assay [2], -0.258 (inactive) in assay [3], 0.579 (inactive) in assay [4] and -0.124 (inactive) in assay [5].

With `C=C[C@H](C)[C@@H](OC(=O)Nc1ccc(SC)cc1)c1ccc(OCCO)cc1`, the composite z-score in assay [1] is -0.0975 (inactive); with XIP peptide (Xip251-270), -0.0208. The z-score in assay [2] was -0.526; in assay [3] it was -4.53 (inactive); in assay [4], -0.328 (inactive); in assay [5], -0.809 (inactive).

With `C=CCN1C(=O)[C@@]2(O[C@@H](CCO)[C@H]([Si](C)(C)c3ccc(OC)cc3)[C@H]2C)c2cc(N3CCCCC3=O)ccc21`, the composite z-score in assay [1] is 0.561 (inactive); with XIP peptide (Xip251-270) it was 0.625. Also, the z-score is -2.42 in assay [2], -6.02 (inactive) in assay [3], -1.22 (inactive) in assay [4] and -0.485 (inactive) in assay [5].

As for `CCN1C(=O)C2CC(=O)C3C(CN(S(=O)(=O)c4ccc(C)cc4)C3c3ccc(C)cc3)C2C1=O` (stereo not given), the composite z-score in assay [1] is 0.761 (inactive); with XIP peptide (Xip251-270), -0.248. The z-score is 0.38 in assay [2], -4.69 (inactive) in assay [3], 0.137 (inactive) in assay [4] and -0.0394 (inactive) in assay [5].

As for `COc1ccc([Si](C)(C)[C@H]2[C@H](CC(=O)N3CCC[C@H]3CO)O[C@@]3(C(=O)N(Cc4cccc(N5CCCCC5=O)c4)c4ccccc43)[C@@H]2C)cc1`, the figures for the composite z-score (in assay [1]; in the assay on XIP peptide (Xip251-270)) were 2.57 (inactive) and 0.714, respectively. The z-score is -1.33 in assay [2], -3.23 (inactive) in assay [3], -0.319 (inactive) in assay [4] and 0.519 (inactive) in assay [5].

Take `CC[C@@H](O[Si](C#C[Si](C(C)C)(C(C)C)C(C)C)(C(C)C)C(C)C)c1cn([C@H](C)c2ccccc2)nn1`: the composite z-score is -0.645 (inactive) in assay [1] and -0.0862 with XIP peptide (Xip251-270). Besides, the z-score in assay [2] was -0.38; in assay [3], 0.0519 (inactive); in assay [4] it was 0.0891 (inactive); in assay [5], -0.469 (inactive).

In the case of `CCOC(=O)C[C@H]1[C@H](OC(=O)c2ccccc2-c2ccccc2)[C@@H](NC(=O)CC(C)C)c2cc(OCCCO)ccc2N1C(=O)c1ccccc1`, the composite z-score in assay [1] was 0.539 (inactive); in the assay on XIP peptide (Xip251-270), 0.649. Further, the z-score in assay [2] was -0.966; in assay [3], -4.48 (inactive); in assay [4], -0.439 (inactive); in assay [5], -0.151 (inactive).

For `COC(=O)[C@@]1(Cc2ccccc2)[C@H]2c3cc(C(=O)N(C)C)n(CCF)c3C[C@H]2CN1C(=O)c1ccccc1`, the values for the composite z-score (in assay [1]; with XIP peptide (Xip251-270)) were 1.3 (inactive) and -0.504, respectively. The z-score was -0.684 in assay [2], -4.95 (inactive) in assay [3], -0.441 (inactive) in assay [4] and -0.748 (inactive) in assay [5].

With `COc1ccc([Si](C)(C)[C@H]2[C@H](CC(=O)N(CCO)Cc3ccccc3)O[C@@]3(C(=O)N(c4ccccc4)c4ccccc43)[C@@H]2C)cc1`, the composite z-score is -0.372 (inactive) in assay [1] and 0.342 in the assay with XIP peptide (Xip251-270). Further, the z-score in assay [2] was -2.62; in assay [3], -5.46 (inactive); in assay [4] it was -0.807 (inactive); in assay [5], -0.763 (inactive).

Consider `CCCN1C(=O)[C@@]2(c3ccc([N+](=O)[O-])cc3)CC(=O)N(C3CCCCC3)[C@@H]2c2ccc(CO)cc21`, for which the composite z-score is -0.403 (inactive) in assay [1] and 0.107 with XIP peptide (Xip251-270). Further, the z-score is 0.069 in assay [2], -1.26 (inactive) in assay [3], 0.257 (inactive) in assay [4] and 0.105 (inactive) in assay [5].

Turning to `CCOC(=O)C[C@H]1[C@H](OC(=O)Cc2ccc3c(c2)OCO3)[C@@H](NC(=O)CC(C)C)c2cc(OCCCO)ccc2N1C(=O)c1ccc2ccccc2n1`, the values for the composite z-score (in assay [1]; in the assay on XIP peptide (Xip251-270)) were 0.216 (inactive) and 0.784, respectively. For the same molecule, the z-score in assay [2] was -2.04; in assay [3], -4.65 (inactive); in assay [4], -0.0615 (inactive); in assay [5] it was 0.252 (inactive).

`Cc1ccc(S[C@]2(C(=O)NCC(C)C)CC(=O)N(C(C)C)[C@@H]2c2ccc(CO)cc2I)cc1`: the composite z-score in assay [1] is 0.708 (inactive); in the assay on XIP peptide (Xip251-270) it was 0.689. Besides, the z-score is -1.12 in assay [2], -2.86 (inactive) in assay [3], -0.187 (inactive) in assay [4] and 0.023 (inactive) in assay [5].

Turning to `N#Cc1ccc(NN2C(C(O)c3ccc(B(O)O)cc3)C=CC3CN(c4ccccc4)C(=O)C32)cc1` (stereo not given), the composite z-score in assay [1] is -0.0004 (inactive); in the assay on XIP peptide (Xip251-270), 0.658. Also, the z-score was -0.0223 in assay [2], -2.55 (inactive) in assay [3], -1.03 (inactive) in assay [4] and -0.622 (inactive) in assay [5].

`COC(=O)[C@@]1(Cc2ccc(F)cc2)[C@H]2c3cc(C(=O)N4CCCC4)n(Cc4ccc(OC(F)(F)F)cc4)c3C[C@H]2CN1C(=O)c1ccccc1`: the results for the composite z-score (in assay [1]; with XIP peptide (Xip251-270)) were 0.124 (inactive) and 0.267, respectively. Also, the z-score in assay [2] is 0.096; in assay [3], -3.8 (inactive); in assay [4], 1.06 (inactive); in assay [5], 0.639 (inactive).
